The results in this text go back to the supplement of paper PMC12340641.

Where a name gives a salt, the structure may show the parent alone.

Sequence of IKZF1 (dCK*-IKZF1 fusion in HEK293FT) (Q13422 whole entry, looked up, the tested form may be a part): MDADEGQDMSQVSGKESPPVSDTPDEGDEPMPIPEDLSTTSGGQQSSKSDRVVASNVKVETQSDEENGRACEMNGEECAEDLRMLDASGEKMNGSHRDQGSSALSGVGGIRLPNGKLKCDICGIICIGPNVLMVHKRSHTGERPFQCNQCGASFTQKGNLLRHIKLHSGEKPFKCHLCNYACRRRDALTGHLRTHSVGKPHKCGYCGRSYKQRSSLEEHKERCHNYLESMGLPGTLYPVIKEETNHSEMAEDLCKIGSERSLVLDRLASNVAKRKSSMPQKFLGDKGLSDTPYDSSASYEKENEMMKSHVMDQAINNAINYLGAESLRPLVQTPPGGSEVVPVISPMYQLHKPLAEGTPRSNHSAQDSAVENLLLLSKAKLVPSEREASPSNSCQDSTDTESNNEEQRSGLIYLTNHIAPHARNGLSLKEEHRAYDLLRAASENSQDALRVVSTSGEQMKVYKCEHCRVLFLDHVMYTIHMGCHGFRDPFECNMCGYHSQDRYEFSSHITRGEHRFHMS

The target of the first assay is IKZF1 (dCK*-IKZF1 fusion in HEK293FT) (UniProt Q13422). In words: inhibition of IKZF1 HTRF signal (DMSO = 0%, pomalidomide 10 uM = 100%); higher = lower IKZF1 protein level. As to conditions: compound concentration: 5 uM, overnight (~20 h). The procedure, abridged:
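After overnight treatment at 37 °C with 5 μM compound in single wells, HEK293FT cells (2000/well, 384-well) stably expressing an IKZF1 fusion were lysed for 30 min at room temperature. A commercial HTRF total-IKZF1 antibody kit was incubated with the lysate overnight, and the time-resolved FRET ratio at 665/620 nm was corrected for background. Data are given as percent inhibition of IKZF1 signal relative, on each plate, to vehicle and a reference degrader, set at 0% and 100% respectively.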
In general terms: In TR-FRET formats the signal depends on donor and acceptor labels being close together.
Turning to `C(=C\c1ccccc1)/CN1CCN(C(c2ccccc2)c2ccccc2)CC1`, the “inhibition of IKZF1 HTRF signal” value is -25.9%.
On the same count and under the same terms, next, `COc1nccnc1NS(=O)(=O)c1ccc(N)cc1` [sulfametopyrazine]: 6.66%; `COC(=O)Nc1ccc(-c2nc(N3CCOCC3)c3cnn(C4CCN(Cc5cccnc5)CC4)c3n2)cc1`: -7.75%.
In the case of `C=CCc1ccc(O)c(-c2cc(CC=C)ccc2O)c1` [Magnolol], the “inhibition of IKZF1 HTRF signal” value was -27.1%.
The same measure, in the same setting: in the case of `COc1ccc(CCN(C)CCc2ccc(OC)c(OC)c2)cc1OC` it was -8.39%.
With `COc1cc(N2CCN(CCOCCOCCNC(=O)CNc3cccc4c3C(=O)N(C3CCC(=O)NC3=O)C4=O)CC2)ccc1Nc1ncc(Cl)c(Nc2ccccc2S(=O)(=O)C(C)C)n1` (stereo unspecified), the “inhibition of IKZF1 HTRF signal” value came out at 34.1%.
As to `CC(C)(C)c1ccc(-c2nc3cccc(N4CCN(Cc5ccc6nccnc6c5)CC4)c3[nH]2)cc1`, the “inhibition of IKZF1 HTRF signal” value is -23.9%.
As to `O=C1[C@H]2CCCC[C@H]2C(=O)N1CCCCN1CCN(c2nsc3ccccc23)CC1` [Perospirone], the “inhibition of IKZF1 HTRF signal” value worked out at 16.4%.
Regarding `Cc1coc2c1C(=O)C(=O)c1c-2ccc2c1CCCC2(C)C` [Tanshinone IIA (Tanshinone B)], the “inhibition of IKZF1 HTRF signal” value was found to be 18.3%.
Still for that read-out and setting: in the case of `Clc1ccc(COC(Cn2ccnc2)c2ccc(Cl)cc2Cl)cc1` (stereo unspecified) it was -29.1%.
The same measure, in the same setting: in the case of `Nc1ncc(Cc2ccc(Br)cc2)s1` it was -28.6%; in that of `CCOC(=O)Nc1ccc2c(c1)N(C(=O)CCN1CCOCC1)c1ccccc1S2` [moracizine], -24.3%.
On the same count and under the same terms, next, `CC1(C)Oc2ccc(C#N)cc2[C@H](N(Cc2ncc[nH]2)c2ccc(Cl)cc2)[C@H]1O`: -30.7%; `CCCCC/N=c1/ccn(Cc2ccccc2)c2ccccc12`: -21.7%; `CC(C)/N=c1\cc2n(-c3ccc(Cl)cc3)c3ccccc3nc-2cc1Nc1ccc(Cl)cc1`: 16.2%.
`O=C(Nc1ccc(Cl)cc1)Nc1ccc(Cl)c(Cl)c1` [Triclocarban]: the “inhibition of IKZF1 HTRF signal” value is 15.1%.
For the molecule `Cc1cc(C2CCCCC2)n(O)c(=O)c1` [Ciclopirox], the “inhibition of IKZF1 HTRF signal” value turned out to be 24.4%.
Still for that read-out and setting: next, `CC1=C(C(=O)OC(C)C)C(c2cccc([N+](=O)[O-])c2)C(C(=O)OC2CN(C(c3ccccc3)c3ccccc3)C2)=C(N)N1` (stereo unspecified) [Azelnidipine]: 10.4%.
The same measure, in the same setting: next, `O=C(O)c1cc(/N=N/c2ccc(O)c(C(=O)O)c2)ccc1O`: -32.5%; `CC[C@@]1(O)C(=O)OCc2c1cc1n(c2=O)Cc2cc3c(CN(C)C)c(O)ccc3nc2-1` [Topotecan (Hydrochloride)]: 1.64%.
As for `C/C(=N\NC(=S)N1CCC1)c1ccccn1`, the “inhibition of IKZF1 HTRF signal” value was -11.1%.
`CCN(CC)CCCC(C)Nc1c2ccc(Cl)cc2nc2ccc(OC)cc12` (stereo unspecified): the “inhibition of IKZF1 HTRF signal” value turned out to be 57.3%.
Same read-out and setting: in the case of `CC(C)(C)CC(C)(C)c1ccc(O)c(Cc2ccc(Cl)cc2Cl)c1` it was 115%; in that of `COc1cc(N2CCN(C)CC2)ccc1Nc1nccc(-c2cn(C)c3cnccc23)n1`, -30.7%.
For `c1ccc2c(c1)CCC[C@H]2Nc1nc2ccccc2[nH]1`, the “inhibition of IKZF1 HTRF signal” value is -34.6%.
The same measure, in the same setting: next, `N#CC(c1ccccc1)(c1ccccc1)c1ccccc1Cl`: -37.8%; `COc1cc(NS(=O)(=O)c2ccc(N)cc2)ncn1`: -31.4%.
In the case of `COC(=O)C1=C(C)NC(C)=C(C(=O)OC)C1c1ccccc1[N+](=O)[O-]`, the “inhibition of IKZF1 HTRF signal” value is -23.7%.
Same read-out and setting: next, `Cc1ccc2c(Cl)cc(Cl)c(O)c2n1`: 14%.
Still for that read-out and setting: in the case of `CC(=O)c1ccc(S(=O)(=O)NC(=O)NC2CCCCC2)cc1` it was -56.1%; in that of `Nc1ncnc2c1ncn2[C@@H]1O[C@H](COP(=O)(O)OP(=O)(O)OP(=O)(O)OP(=O)(O)OC[C@H]2O[C@@H](n3cnc4c(N)ncnc43)C(O)C2O)C(O)C1O` (stereo partly specified) [P1,P4-DI(adenosine-5')tetraphosphate ammonium salt], -38%; in that of `Cc1cccc(Nc2nc(-c3ccncc3)cs2)c1`, -51.1%.
Same read-out and setting: in the case of `COc1cccc2c1C(=O)c1c(O)c3c(c(O)c1C2=O)C[C@@](O)(C(=O)CO)C[C@@H]3O[C@H]1C[C@H](N)[C@@H](O)[C@H](C)O1` [Epirubicin Hydrochloride] it was 52.4%.
Regarding `O=c1c(O)c(-c2ccc(O)c(O)c2)oc2cc(O)ccc12` [Fisetin (Fustel)], the “inhibition of IKZF1 HTRF signal” value was determined as 11.3%.
The same measure, in the same setting: in the case of `Oc1cc(O)c2cc(O)c(-c3cc(O)c(O)c(O)c3)[o+]c2c1` [delphinidin] it was 43.4%; in that of `C1CCC(N/C(=N/C23CC4CC(CC(C4)C2)C3)N2CCOCC2)CC1`, -35.4%; in that of `COCCOC(=O)C1=C(C)NC(C)=C(C(=O)OC(C)C)C1c1cccc([N+](=O)[O-])c1` (stereo unspecified), -29.4%.
Regarding `Clc1ccc2c(N3CCN(CCCN4CCN(c5ccnc6cc(Cl)ccc56)CC4)CC3)ccnc2c1`, the “inhibition of IKZF1 HTRF signal” value is 17%.

For a further assay, the system named is HEK293FT dCK*-only. In words: relative growth in counter assay (no AraC = 100%, AraC + DMSO = 0%); higher = more growth rescue independent of IKZF1. Conditions: compound concentration: 5 uM; AraC concentration: 0.3 uM; overnight pretreatment + 4 days AraC. In short, it runs like this:
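Counter assay in HEK293FT cells expressing dCK* alone (300/well, 384-well). Cells received 5 μM compound 2 h after seeding, then after overnight at 37 °C a nucleoside suicide substrate at 0.3 μM plus medium for 4 days. On day 5, Hoechst 33342-stained nuclei were counted by imaging. Relative growth was normalised per plate to wells without suicide substrate (100%) and substrate plus vehicle (0%).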
For the molecule `C(=C\c1ccccc1)/CN1CCN(C(c2ccccc2)c2ccccc2)CC1`, the “relative growth in counter assay” value was -3.15%.
`COc1nccnc1NS(=O)(=O)c1ccc(N)cc1` [sulfametopyrazine]: the “relative growth in counter assay” value is -7.5%.
The same measure, in the same setting: next, `COC(=O)Nc1ccc(-c2nc(N3CCOCC3)c3cnn(C4CCN(Cc5cccnc5)CC4)c3n2)cc1`: -33%; `C=CCc1ccc(O)c(-c2cc(CC=C)ccc2O)c1` [Magnolol]: -9.5%; `COc1ccc(CCN(C)CCc2ccc(OC)c(OC)c2)cc1OC`: 5.51%.
Regarding `COc1cc(N2CCN(CCOCCOCCNC(=O)CNc3cccc4c3C(=O)N(C3CCC(=O)NC3=O)C4=O)CC2)ccc1Nc1ncc(Cl)c(Nc2ccccc2S(=O)(=O)C(C)C)n1` (stereo unspecified), the “relative growth in counter assay” value is -27.8%.
Still for that read-out and setting: next, `CC(C)(C)c1ccc(-c2nc3cccc(N4CCN(Cc5ccc6nccnc6c5)CC4)c3[nH]2)cc1`: 5.2%.
Same read-out and setting: in the case of `O=C1[C@H]2CCCC[C@H]2C(=O)N1CCCCN1CCN(c2nsc3ccccc23)CC1` [Perospirone] it was 19.5%; in that of `Cc1coc2c1C(=O)C(=O)c1c-2ccc2c1CCCC2(C)C` [Tanshinone IIA (Tanshinone B)], 5.29%; in that of `Clc1ccc(COC(Cn2ccnc2)c2ccc(Cl)cc2Cl)cc1` (stereo unspecified), 1.65%.
The same measure, in the same setting: next, `Nc1ncc(Cc2ccc(Br)cc2)s1`: -1.27%; `CCOC(=O)Nc1ccc2c(c1)N(C(=O)CCN1CCOCC1)c1ccccc1S2` [moracizine]: -9.21%; `CC1(C)Oc2ccc(C#N)cc2[C@H](N(Cc2ncc[nH]2)c2ccc(Cl)cc2)[C@H]1O`: -4.85%.
For `CCCCC/N=c1/ccn(Cc2ccccc2)c2ccccc12`, the “relative growth in counter assay” value is -2.74%.
Same read-out and setting: next, `CC(C)/N=c1\cc2n(-c3ccc(Cl)cc3)c3ccccc3nc-2cc1Nc1ccc(Cl)cc1`: -8.1%; `O=C(Nc1ccc(Cl)cc1)Nc1ccc(Cl)c(Cl)c1` [Triclocarban]: 3.72%; `Cc1cc(C2CCCCC2)n(O)c(=O)c1` [Ciclopirox]: -31.2%.
The same measure, in the same setting: next, `CC1=C(C(=O)OC(C)C)C(c2cccc([N+](=O)[O-])c2)C(C(=O)OC2CN(C(c3ccccc3)c3ccccc3)C2)=C(N)N1` (stereo unspecified) [Azelnidipine]: 12.8%.
Same read-out and setting: next, `O=C(O)c1cc(/N=N/c2ccc(O)c(C(=O)O)c2)ccc1O`: -4.73%; `CC[C@@]1(O)C(=O)OCc2c1cc1n(c2=O)Cc2cc3c(CN(C)C)c(O)ccc3nc2-1` [Topotecan (Hydrochloride)]: -36.8%; `C/C(=N\NC(=S)N1CCC1)c1ccccn1`: -34.6%.
For the molecule `CCN(CC)CCCC(C)Nc1c2ccc(Cl)cc2nc2ccc(OC)cc12` (stereo unspecified), the “relative growth in counter assay” value is -34.1%.
As for `CC(C)(C)CC(C)(C)c1ccc(O)c(Cc2ccc(Cl)cc2Cl)c1`, the “relative growth in counter assay” value is -6.45%.
Take `COc1cc(N2CCN(C)CC2)ccc1Nc1nccc(-c2cn(C)c3cnccc23)n1`: the “relative growth in counter assay” value was -9.1%.
Same read-out and setting: in the case of `c1ccc2c(c1)CCC[C@H]2Nc1nc2ccccc2[nH]1` it was -1.81%; in that of `N#CC(c1ccccc1)(c1ccccc1)c1ccccc1Cl`, 1.13%.
The same measure, in the same setting: next, `COc1cc(NS(=O)(=O)c2ccc(N)cc2)ncn1`: -5.7%; `COC(=O)C1=C(C)NC(C)=C(C(=O)OC)C1c1ccccc1[N+](=O)[O-]`: -4.16%.
The same measure, in the same setting: in the case of `Cc1ccc2c(Cl)cc(Cl)c(O)c2n1` it was -5.48%; in that of `CC(=O)c1ccc(S(=O)(=O)NC(=O)NC2CCCCC2)cc1`, 5.07%.
`Nc1ncnc2c1ncn2[C@@H]1O[C@H](COP(=O)(O)OP(=O)(O)OP(=O)(O)OP(=O)(O)OC[C@H]2O[C@@H](n3cnc4c(N)ncnc43)C(O)C2O)C(O)C1O` (stereo partly specified) [P1,P4-DI(adenosine-5')tetraphosphate ammonium salt]: the “relative growth in counter assay” value was 5.12%.
Turning to `Cc1cccc(Nc2nc(-c3ccncc3)cs2)c1`, the “relative growth in counter assay” value is -8.26%.
For `COc1cccc2c1C(=O)c1c(O)c3c(c(O)c1C2=O)C[C@@](O)(C(=O)CO)C[C@@H]3O[C@H]1C[C@H](N)[C@@H](O)[C@H](C)O1` [Epirubicin Hydrochloride], the “relative growth in counter assay” value is -34.5%.
On the same count and under the same terms, next, `O=c1c(O)c(-c2ccc(O)c(O)c2)oc2cc(O)ccc12` [Fisetin (Fustel)]: -3.66%.
On the same count and under the same terms, in the case of `Oc1cc(O)c2cc(O)c(-c3cc(O)c(O)c(O)c3)[o+]c2c1` [delphinidin] it was -7.27%; in that of `C1CCC(N/C(=N/C23CC4CC(CC(C4)C2)C3)N2CCOCC2)CC1`, 13%; in that of `COCCOC(=O)C1=C(C)NC(C)=C(C(=O)OC(C)C)C1c1cccc([N+](=O)[O-])c1` (stereo unspecified), -11.4%.
In the case of `Clc1ccc2c(N3CCN(CCCN4CCN(c5ccnc6cc(Cl)ccc56)CC4)CC3)ccnc2c1`, the “relative growth in counter assay” value was 3.87%.
